Screening data: PubChem, National Center for Advancing Translational Sciences (NCATS)
DT40 TDP1 CPT – DT40-hTDP1 cell growth loss with CPT; chicken DT40 Tdp1-/-;hTDP1 cells + 20 nM CPT, ATP luminescence, 48 h; Potency, µM (top dose mostly 46.2 µM), hits mostly inhibitors; 420,000 tested, 12% active; also: nearly all actives have a fitted effect of over 55% in size
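Chicken DT40 Tdp1-/- cells complemented with human TDP1, 400 cells/well, exposed to compounds plus 20 nM camptothecin for at least 48 h at 37 C; viability read as ATP content by CellTiter-Glo luminescence.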
ELG1 DNA repair – ELG1-dependent DNA repair inhibition | HEK293T ELG1-luciferase reporter, luminescence, 16 h; DNA damage induced by 5-fluorouridine | Potency, µM (doses to about 46.1 µM), most hits filed as inhibitors | 330,000 tested, 2.3% active; also: nearly all actives have a fitted effect of over 55% in size
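DMSO vehicle served as the neutral condition. Each well held 2,000 cells given 5-fluorouridine plus compound; after 16 hr at 37 °C/5% CO2, ONE-Glo was added and luciferase measured 30 min later.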
12-LOX inh – blocks human arachidonate 12S-lipoxygenase; purified 12hLO, xylenol orange hydroperoxide absorbance; Potency, µM (doses to about 108 µM), hits mostly inhibitors; 580,000 tested, 1.1% active
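Hydroperoxide product was detected by ferrous iron/xylenol orange as the 573 to 405 nm absorbance ratio. Arachidonic acid at 40 uM (final) was turned over for 30 min at room temperature by 150 nM human 12hLO, pH 7.0 Hepes buffer, after 15 min compound preincubation.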
DT40 TDP1 no CPT – qHTS for Inhibitors of human tyrosyl-DNA phosphodiesterase 1 (TDP1): qHTS in cells in absence of CPT | DT40 Tdp1-/- hTDP1 cells, no CPT, ATP luminescence, 48 h | Potency, µM (series often up to 46.2 µM), most hits filed as inhibitors | AID 686978, 2013 | 420,000 tested, 15% active; also: nearly all actives have a fitted effect of over 55% in size
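Chicken DT40 Tdp1-/- cells complemented with human TDP1, screened without camptothecin (DMSO vehicle only), 400 cells/well. Compounds pin-transferred, cells incubated at 37 °C for at least 48 hr. Growth read as ATP-dependent luminescence (CellTiter-Glo, 30 min at RT).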
RORg inh – blocks mouse ROR gamma transcriptional activity | Drosophila S2 Gal4-RORgamma UAS-luciferase reporter, 20 h | Potency, µM (highest dose often 53.6 µM), hits mostly inhibitors | 310,000 tested, 5.4% active | AID 2551; also: nearly all actives have a fitted effect of over 60% in size
Target sequence (P51450 whole entry, looked up, the tested form may be a part): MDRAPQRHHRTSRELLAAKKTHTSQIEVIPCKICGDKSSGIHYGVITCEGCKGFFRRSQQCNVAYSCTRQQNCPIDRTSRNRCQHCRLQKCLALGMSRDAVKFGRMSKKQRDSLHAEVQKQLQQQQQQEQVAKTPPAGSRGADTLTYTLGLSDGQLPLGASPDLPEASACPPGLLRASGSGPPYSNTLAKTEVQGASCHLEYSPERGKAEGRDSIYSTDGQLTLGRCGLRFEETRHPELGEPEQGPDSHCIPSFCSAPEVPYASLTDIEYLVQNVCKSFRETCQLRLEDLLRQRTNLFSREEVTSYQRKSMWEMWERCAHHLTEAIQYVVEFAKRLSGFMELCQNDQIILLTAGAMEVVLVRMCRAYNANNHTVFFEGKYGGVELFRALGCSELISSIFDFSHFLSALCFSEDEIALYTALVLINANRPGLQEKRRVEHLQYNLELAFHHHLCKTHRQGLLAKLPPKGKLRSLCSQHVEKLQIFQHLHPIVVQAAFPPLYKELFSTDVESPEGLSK
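In this cell-based reporter format, copper sulfate (700 uM final) drives Gal4–ROR gamma fusion expression from a metallothionein promoter in Drosophila Schneider cells; compounds preincubated 1 hr, reporter read after 20 hr at ambient temperature.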
Gal4-VP16 FLuc – inhibits Gal4-VP16 luciferase reporter, ROR gamma counter-screen | Drosophila S2 Gal4-VP16 UAS-luciferase, luminescence, 20 h | Potency, µM (series often up to 53.6 µM), hits mostly inhibitors | 310,000 tested, 3.5% active;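 also: Gal4-VP16 expression switched on by copper sulfate through the metallothionein promoter; nearly all actives have a fitted effect of over 50% in size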
Hits are given with their value. Compounds with a hit are over-represented: about 15% of the library has one in this group of screens. Calls follow the shape of the dose curve; as a rule, active = well fitted curve in the direction sought with a large enough effect; inconclusive = small, poorly fitted or top-dose-only effect, or another doubt; inactive = no such curve, though single readings can be large; an effect the other way counts as inactive or inconclusive.

Screening CCOc1ccc(NC(=O)c2cc(=O)c3ccc(C)c(C)c3o2)cc1 returned DT40 TDP1 CPT inconclusive, 12-LOX inh inconclusive and DT40 TDP1 no CPT 9.2µM.
For COc1ccc(C(=O)CSc2nc3nc(C)c(Br)cc3[nH]2)cc1 the results were 12-LOX inh inactive.
For CCOc1cc(-c2cc(-c3ccc(C)o3)nc(N)c2C#N)ccc1O the results were DT40 TDP1 CPT 16.4µM, ELG1 DNA repair 16.4µM, 12-LOX inh inconclusive, DT40 TDP1 no CPT 16.4µM, RORg inh inactive and Gal4-VP16 FLuc inactive.
Cc1cc([N+](=O)[O-])ccc1NC(=O)COC(=O)C12CC3CC(CC(Cl)(C3)C1)C2 was read as 12-LOX inh inactive.
`COc1cccc(-c2sc3ccc(OC)cc3c2C#CC(C)(C)O)c1` gave DT40 TDP1 CPT 23.1µM, ELG1 DNA repair inconclusive, 12-LOX inh inactive and DT40 TDP1 no CPT 18.4µM.
For CCN(CC)c1ccc(NC(=O)C2=CCN(S(=O)(=O)c3ccc(F)cc3)CC2)c(C)c1 the results were DT40 TDP1 CPT 18µM, ELG1 DNA repair inactive, 12-LOX inh inactive, DT40 TDP1 no CPT 18µM, RORg inh inconclusive and Gal4-VP16 FLuc inactive.
Screening CC(=O)Nc1ccc(N=Nc2c(C)[nH]n(C(N)=S)c2=O)cc1 returned DT40 TDP1 CPT inactive, ELG1 DNA repair inconclusive, 12-LOX inh inactive, DT40 TDP1 no CPT inactive, RORg inh 4µM and Gal4-VP16 FLuc inactive.
Screening Cc1ccc(NNC(=O)c2ccno2)cc1Cl returned DT40 TDP1 CPT inconclusive, ELG1 DNA repair inactive, 12-LOX inh inconclusive, DT40 TDP1 no CPT 10µM, RORg inh inactive and Gal4-VP16 FLuc inactive.
`Cn1c(SCC(=O)NN2C(=O)NC(C)(c3ccccc3)C2=O)nnc1-c1ccncc1` (centres undefined) gave DT40 TDP1 CPT inactive, ELG1 DNA repair inactive, 12-LOX inh inactive and DT40 TDP1 no CPT 29µM.
COc1ccc(C(=O)NC2CCN(c3cc(-c4ccc(F)cc4)[nH]n3)C2)c(OC)c1 (centres undefined) was read as 12-LOX inh inactive.
`S=C(NCc1cccs1)Nc1ccc(Br)cc1Cl` gave DT40 TDP1 CPT inactive, ELG1 DNA repair inactive, 12-LOX inh inconclusive, DT40 TDP1 no CPT inactive, RORg inh inconclusive and Gal4-VP16 FLuc inactive.
Screening Cn1sc(NC(=O)c2ccccc2Cl)nc1=O returned DT40 TDP1 CPT inactive, ELG1 DNA repair inactive, 12-LOX inh 45µM, DT40 TDP1 no CPT inactive, RORg inh inactive and Gal4-VP16 FLuc inactive.
Screening CCC1=Nc2cc(C(=O)NC(C)c3ccccc3)ccc2Sc2ccc(Cl)cc21 (centres undefined) returned DT40 TDP1 CPT 16µM, 12-LOX inh inconclusive and DT40 TDP1 no CPT inconclusive.
For CC1=CCC(C(=O)O)C(C(=O)Nc2ccc(-c3nc4ccc(C)cc4s3)cc2)C1 (centres undefined) the results were DT40 TDP1 CPT inactive, ELG1 DNA repair inconclusive, 12-LOX inh inconclusive, DT40 TDP1 no CPT inactive, RORg inh inactive and Gal4-VP16 FLuc inactive.
For CCC(=O)C1=C(c2ccc3c(c2)CCCC3)N(C(=O)CC)n2c(CC)nnc2S1 the results were 12-LOX inh inactive.
For CCOC(=O)c1sc2nccc(N(C)C)c2c1N=CNOCc1ccccc1 the results were DT40 TDP1 CPT inconclusive, ELG1 DNA repair inconclusive, 12-LOX inh inactive, DT40 TDP1 no CPT inconclusive, RORg inh inactive and Gal4-VP16 FLuc inactive.
COc1cc2c(cc1NC(=O)CN(C)Cc1ccc(OC)c(OC)c1)oc1ccccc12 was read as DT40 TDP1 CPT 16µM, ELG1 DNA repair 15µM, 12-LOX inh inactive, DT40 TDP1 no CPT 16µM, RORg inh inconclusive and Gal4-VP16 FLuc inactive.
O=C(C=Cc1ccccc1F)c1ccccc1 was read as DT40 TDP1 CPT inconclusive, 12-LOX inh inactive and DT40 TDP1 no CPT inconclusive.
`O=C(NC1CCCCC1)c1ccc(CSc2nc3cccnc3n2Cc2ccccc2)cc1` gave DT40 TDP1 CPT inconclusive, 12-LOX inh inactive and DT40 TDP1 no CPT inconclusive.
For CC1(C)C/C(=N\NC(=S)Nc2ccccc2F)c2cc(O)ccc2O1 the results were DT40 TDP1 CPT inconclusive, ELG1 DNA repair inactive, 12-LOX inh inconclusive, DT40 TDP1 no CPT 4.1µM, RORg inh 3.2µM and Gal4-VP16 FLuc inconclusive.
`CCOc1ccc(N(Cc2ccc(OC)cc2)C(=O)c2ccco2)cc1` gave DT40 TDP1 CPT inconclusive, ELG1 DNA repair inconclusive, 12-LOX inh inactive, DT40 TDP1 no CPT inconclusive, RORg inh inactive and Gal4-VP16 FLuc inactive.
CCNC(=O)c1cc(-c2ccccn2)nc2ccccc12 was read as 12-LOX inh inactive.
Screening CCOc1cc(/C=N\Nc2ncc(F)c(N3CCOCC3)n2)ccc1Oc1nc(Cl)ncc1F returned DT40 TDP1 CPT 5.2µM, ELG1 DNA repair 23µM, 12-LOX inh inactive, DT40 TDP1 no CPT 1.8µM, RORg inh inconclusive and Gal4-VP16 FLuc inconclusive.
For Clc1cccc(CNc2ccn3nc(-c4ccccc4Cl)cc3n2)c1 the results were DT40 TDP1 CPT inconclusive, 12-LOX inh inactive and DT40 TDP1 no CPT inconclusive.
For COc1ccccc1NS(=O)(=O)c1cc(NC(=O)c2sccc2C)ccc1N1CCCC1 the results were DT40 TDP1 CPT inconclusive, ELG1 DNA repair inactive, 12-LOX inh inactive, DT40 TDP1 no CPT inconclusive, RORg inh inactive and Gal4-VP16 FLuc inactive.
CCc1ccc(NC(=O)CSc2nccn2C2CCCC2)cc1 was read as DT40 TDP1 CPT 18µM, 12-LOX inh inactive and DT40 TDP1 no CPT inconclusive.
CCN(c1ccc(OC)cc1)S(=O)(=O)c1ccc(-c2cc(C)no2)s1 was read as DT40 TDP1 CPT inactive, ELG1 DNA repair inactive, 12-LOX inh inactive, DT40 TDP1 no CPT 15µM, RORg inh inactive and Gal4-VP16 FLuc inactive.
COc1ccc(CCn2c(C(C)C)nc3c(c(=O)c4ccccc4n3C)c2=O)cc1 was read as DT40 TDP1 CPT 16µM, ELG1 DNA repair 16µM, DT40 TDP1 no CPT 12µM, RORg inh inactive and Gal4-VP16 FLuc inactive.
Screening COc1ccc2c(C)cc(Sc3nnnn3-c3ccccc3)nc2c1 returned DT40 TDP1 CPT inconclusive, ELG1 DNA repair 25.9µM, 12-LOX inh inactive, DT40 TDP1 no CPT inconclusive, RORg inh inactive and Gal4-VP16 FLuc inactive.
For CCOC(=O)NC(CNC(=O)c1cc(C)ccc1C)CC(C)C (centres undefined) the results were 12-LOX inh inactive.
For Cc1ccc(S[C@@H](CCN2CC[C@H](C)CCC2=O)c2ccccc2)cc1 the results were DT40 TDP1 CPT inconclusive, ELG1 DNA repair inactive, 12-LOX inh inconclusive, DT40 TDP1 no CPT 16µM, RORg inh inconclusive and Gal4-VP16 FLuc inactive.
Screening CCOC(=O)N1CCN(C(=O)CN(c2cccc(Cl)c2C)S(=O)(=O)c2ccc(C)cc2)CC1 returned DT40 TDP1 CPT 21µM, 12-LOX inh inactive and DT40 TDP1 no CPT inconclusive.
For COc1cccc(/C=N/NC(=O)C(=O)N2CCCC2)c1O the results were DT40 TDP1 CPT inconclusive, ELG1 DNA repair inconclusive, 12-LOX inh inactive, DT40 TDP1 no CPT 16µM, RORg inh inconclusive and Gal4-VP16 FLuc inconclusive.
